# Results filed as inconclusive are left out. Active and inactive are the calls of the source. The call rests on the fitted dose curve; in most records, active means well fitted inhibition curve with a large enough effect; inconclusive means small, poorly fitted or top-dose-only effect; inactive means no such curve, though single readings can be large or run the other way.
# Molecular target: Cytochrome P450 3A4 (Homo sapiens) (UniProt P08684)
# Assay: qHTS Assay for Inhibitors and Substrates of Cytochrome P450 3A4 (AID 884); further: nearly all actives have a fitted effect of over 50% in size
# Settings: recombinant CYP3A4, Luciferin-PPXE luminescence; series mostly up to 57.1 µM; activity change, negative = inhibition: at the top concentration
# Experimental: NIH Molecular Libraries Screening Centers Network [MLSCN]
# NIH Chemical Genomics Center [NCGC]
# The P450 gene superfamily is involved in the metabolism and clearance of xenobiotics. This assay used human CYP3A4 to measure the dealkylation of luciferin-6' phenylpiperazinylyl (Luciferin-PPXE; […]) to luciferin. The luciferin is then measured by luminescence after the addition of a luciferase detection reagent. Luciferin-PPXE concentration in the assay was equal to its KM for CYP3A4. Inhibitors and some substrates limit the production of luciferin, and decrease measured luminescence.
# NCGC Assay Protocol Summary:
# Two uL of enzyme and substrate mix (final concentrations: 20nM CYP3A4, 25uM Luciferin-PPXE, 200mM KPO4) were dispensed into a white, solid bottom 1536-well microtiter plate. 23nL of compound was transferred by a pin tool. The plate was incubated at RT for 10 min. Two uL of an NADPH regeneration solution (Promega supplied reagent) was dispensed and the reaction was allowed to continue for 60 min at RT. Then the reaction was stopped by reconstituted luciferin detection buffer. After another 20 min of incubation the plate was read on the ViewLux (Perkin Elmer) at 60 sec exposure and 2x2 binning. This protocol was carried out with Promega-Glo reagents and further information can be found at http://www.promega.com/tbs/tb325/tb325.pdf. Data were normalized to the to AC100 inhibition (57 uM ketoconazole).
# Keywords: P450, CYP3A4, Luciferase, MLSMR, MLSCN, NIH Roadmap, qHTS, NCGC
# On the % scale 0 is the no-effect control and ±100 the full control effect; potency means the concentration at half of the fitted maximal effect.
# Chain of Cytochrome P450 3A4 (Homo sapiens) (P08684 whole entry, looked up): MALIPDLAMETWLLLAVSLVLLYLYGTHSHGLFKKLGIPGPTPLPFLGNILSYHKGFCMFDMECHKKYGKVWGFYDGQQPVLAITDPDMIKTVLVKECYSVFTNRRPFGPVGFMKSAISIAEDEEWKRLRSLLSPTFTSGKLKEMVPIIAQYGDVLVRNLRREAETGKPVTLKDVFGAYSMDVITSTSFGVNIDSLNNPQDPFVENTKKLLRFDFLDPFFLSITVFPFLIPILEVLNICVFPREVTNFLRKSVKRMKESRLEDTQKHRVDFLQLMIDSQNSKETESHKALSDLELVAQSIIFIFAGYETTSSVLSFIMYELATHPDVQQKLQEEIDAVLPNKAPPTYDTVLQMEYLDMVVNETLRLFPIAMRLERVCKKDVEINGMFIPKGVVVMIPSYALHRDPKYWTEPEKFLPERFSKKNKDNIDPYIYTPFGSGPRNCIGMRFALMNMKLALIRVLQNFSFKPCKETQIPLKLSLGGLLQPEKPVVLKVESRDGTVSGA
Structure (SMILES),Potency,"activity change, negative = inhibition"
CC(C)N1CCN(c2ccncc2S(=O)(=O)N2CCCCC2)CC1,3.16 µM (active),–
CN(C)CCCN1c2ccccc2Sc2cnccc21,1.58 µM (active),–
O=C(Nc1cccc2ccccc12)c1ccccc1,3.16 µM (active),–
Nc1ccccc1O,–,-27.8% (inactive)
CN[C@@H](c1ccncc1)[C@@H](NC)c1ccncc1,5.01 µM (active),–
O=C1O/C(=C\Br)CC[C@@H]1c1cccc2ccccc12,3.98 µM (active),–
COc1ccccc1CCn1c(=O)c(-c2ccccc2)nc2cncnc21,3.98 µM (active),–
CC(=O)c1ccc(Cl)c(Cl)c1Cl,–,-2.89% (inactive)
C[C@]1(c2ccccc2)O[C@@H]2C[C@@H]3[C@@H]4CCC5=CC(=O)C=C[C@@]5(C)[C@]4(F)[C@H](O)C[C@]3(C)[C@@]2(C(=O)CO)O1,3.16 µM (active),–
COCCn1c(=O)c(CCc2ccccc2)nc2cnc(Oc3cccc(Cl)c3)nc21,0.794 µM (active),–
COc1ccc([C@@H](Nc2ncccn2)c2cc3c(cc2O)OCO3)cc1,2.51 µM (active),–
C=CC(=O)CC,–,-18.5% (inactive)
Cc1ccccc1N1CCN(S(=O)(=O)C[C@@]23CC[C@H](C[C@H]2NC(=O)[C@@H](N)CCS(C)(=O)=O)C3(C)C)CC1,3.16 µM (active),–
CC(C)(C)C(=O)C1C(=O)c2ccccc2C1=O,–,-24.1% (inactive)
CC(C)[C@@H]1NC(=O)[C@H](CCCCN)NC(=O)[C@H](Cc2c[nH]c3ccccc23)NC(=O)[C@H](Cc2ccc(O)cc2)NC(=O)[C@H](C)N(C)C(=O)[C@H](Cc2ccccc2)NC1=O,3.98 µM (active),–
COc1cc2c(cc1OC)[C@H](c1ccccc1)CN(C)CC2,–,70.9% (inactive)
N=C(N)S[C@H]1c2ccccc2-c2cc([N+](=O)[O-])ccc21,5.01 µM (active),–
c1ccc(CSCc2ccccc2)cc1,–,3.74% (inactive)
Cc1ccc(Nc2nnc(-c3ccc4c(c3)OCO4)o2)c(C)c1,3.16 µM (active),–
CC(C)COC(=O)COc1cc(Cl)c(Cl)cc1Cl,–,-20.9% (inactive)

Structure (SMILES),Potency,"activity change, negative = inhibition"
CCCCCCCCOc1ccc(C(=O)O)cc1,–,-14.8% (inactive)
Cc1cc(N2CCOCC2)nc2ccc(Cc3ccc4nc(N5CCOCC5)cc(C)c4c3)cc12,–,91.2% [at 11.4 µM] (inactive)
O=C1c2ccccc2C(=O)C1(O)O,–,-12% (inactive)
COc1cc(-c2ccc(N=C=O)c(OC)c2)ccc1N=C=O,12.6 µM (active),–
Brc1cc(Oc2cc(Br)c(Br)c(Br)c2Br)c(Br)c(Br)c1Br,–,-13.1% (inactive)
O=c1c(-c2ccccc2)nc2cnc(N3CCNCC3)nc2n1Cc1ccc(F)cc1,3.16 µM (active),–
O=C1c2ccccc2N[C@H](c2cc(Cl)cc(Cl)c2O)N1CCc1ccccn1,0.794 µM (active),–
C[C@](O)(c1ccccc1)c1nccc2ccccc12,–,49.6% [at 11.4 µM] (inactive)
Cc1ccc(C(=N)c2ccccc2Cc2cccc3ccccc23)c2ccccc12,3.98 µM (active),–
N=c1ccn2c(n1)O[C@@H]1[C@@H](O)[C@H](CO)O[C@H]12,–,41.4% (inactive)
COCCn1c(=O)c(-c2cc(F)cc(F)c2)nc2cnc(Oc3ccc(OC)cc3)nc21,3.16 µM (active),–
COc1ccccc1-c1ccc2ncnc(NCc3cccnc3)c2c1,0.631 µM (active),–
CCOC(=O)C1OC1c1ccccc1 (stereo not given),–,-2.78% (inactive)
CCCC(=O)OC(=O)CCC,–,-9.12% (inactive)
O=c1[nH]c(SCc2c(Cl)c(Cl)c(Cl)c(Cl)c2Cl)nc(=S)[nH]1,3.16 µM (active),–
CSC1(SC2=NCCN2)SC2(NCCN2)S1,1.26 µM (active),–
C/C=C1/C(=O)C[C@H]2[C@@H]3CCC4=CC(=O)CC[C@]4(C)[C@H]3CC[C@]12C,–,11.8% (inactive)
c1ccc(SC(Sc2ccccc2)c2ccc3c(c2)OCO3)cc1,2.51 µM (active),–
O[C@H](CN1CCN(c2cccc(Cl)c2)CC1)C(c1ccccc1)c1ccccc1,–,69% (inactive)
CC1CCN(CC(=O)N2c3ccccc3Sc3cc4ccccc4cc32)CC1,3.98 µM (active),–
